Measurements published in ChEMBL document CHEMBL3988442, “University of Dundee, Small-Polar-MMV Screening Library” (2021).
For some of these results: Potency and affinity values are given separately.

How the values were obtained:
Parameters in all cases: scale not given: direction of the effect not stated beside the values
[1] = target: Protein translocase subunit SecA (Escherichia coli (strain K12)) (UniProt P10408); test: Assay to Identify E. coli SecA ATPase Inhibitors; type: functional; settings: 30 µM
[2] = target: T1, Ubiquitin-activating enzyme e1, putative (Leishmania donovani (strain BPK282A1)) (UniProt E9BSI1); test: Leishmania donovani Ubiquitin Activating Enzyme (LdE1); type: functional; settings: 30 µM
T1 sequence (whole entry): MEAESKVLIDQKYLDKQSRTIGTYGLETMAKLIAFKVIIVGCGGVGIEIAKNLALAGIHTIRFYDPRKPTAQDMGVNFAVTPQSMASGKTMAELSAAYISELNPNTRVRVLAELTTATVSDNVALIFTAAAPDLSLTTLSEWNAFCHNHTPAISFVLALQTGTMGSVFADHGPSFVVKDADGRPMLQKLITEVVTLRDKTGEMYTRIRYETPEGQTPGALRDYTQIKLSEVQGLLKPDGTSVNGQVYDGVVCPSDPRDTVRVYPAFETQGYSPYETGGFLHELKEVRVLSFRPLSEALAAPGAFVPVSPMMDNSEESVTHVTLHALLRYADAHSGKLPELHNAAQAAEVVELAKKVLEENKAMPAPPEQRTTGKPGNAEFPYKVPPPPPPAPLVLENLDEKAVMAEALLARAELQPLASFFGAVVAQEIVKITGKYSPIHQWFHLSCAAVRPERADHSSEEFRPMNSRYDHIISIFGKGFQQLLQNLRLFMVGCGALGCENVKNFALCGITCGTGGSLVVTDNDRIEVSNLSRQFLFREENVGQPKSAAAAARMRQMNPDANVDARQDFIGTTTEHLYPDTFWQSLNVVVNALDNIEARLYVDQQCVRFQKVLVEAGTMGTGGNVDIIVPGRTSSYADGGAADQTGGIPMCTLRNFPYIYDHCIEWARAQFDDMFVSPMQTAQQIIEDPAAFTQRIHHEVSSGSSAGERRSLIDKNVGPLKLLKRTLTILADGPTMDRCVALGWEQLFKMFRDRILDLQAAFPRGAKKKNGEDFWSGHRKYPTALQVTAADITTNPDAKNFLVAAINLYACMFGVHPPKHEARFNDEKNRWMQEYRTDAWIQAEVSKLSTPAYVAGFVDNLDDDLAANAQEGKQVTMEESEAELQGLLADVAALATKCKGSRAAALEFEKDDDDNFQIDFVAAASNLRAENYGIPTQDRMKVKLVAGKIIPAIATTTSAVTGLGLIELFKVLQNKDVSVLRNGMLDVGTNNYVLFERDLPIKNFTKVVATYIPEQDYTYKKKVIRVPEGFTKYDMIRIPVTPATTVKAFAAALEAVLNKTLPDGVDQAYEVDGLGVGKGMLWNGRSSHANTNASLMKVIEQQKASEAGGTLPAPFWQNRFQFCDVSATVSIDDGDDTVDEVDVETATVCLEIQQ

[3] = target: AMP-activated protein kinase, AMPK (Homo sapiens) (UniProt P54646+O43741+P54619+Q9UGJ0+Q9Y478+Q13131+Q9UGI9); test: AMP-dependent Kinase enzyme assay. An in vitro enzyme assay that detects ADP turnover that is directly proportional to AMPK activity. This uses naive AMPK that is activated during the assay with MK-8722; type: functional; settings: 30 µM
[4] = target: Sialic acid-binding Ig-like lectin 9 (Homo sapiens) (UniProt Q9Y336); test: Hs-Siglec9 ALPHAscreen SOP 20170721; settings: 10 µM
[5] = tested on: Trypanosoma cruzi; test: Trypanosoma cruzi phosphomannomutase and mannose-1-phosphate guanylyltransferase assay; type: functional; settings: 10 µM
[6] = target: T2, Arginase-2, mitochondrial (Homo sapiens) (UniProt P78540); test: in vitro enzyme assay to detect the production of urea directly proportional to the activity of Arginase II; type: functional; settings: 33.3 µM; further: in the data most compounds retested in dose-response had high values
T2 sequence (whole entry): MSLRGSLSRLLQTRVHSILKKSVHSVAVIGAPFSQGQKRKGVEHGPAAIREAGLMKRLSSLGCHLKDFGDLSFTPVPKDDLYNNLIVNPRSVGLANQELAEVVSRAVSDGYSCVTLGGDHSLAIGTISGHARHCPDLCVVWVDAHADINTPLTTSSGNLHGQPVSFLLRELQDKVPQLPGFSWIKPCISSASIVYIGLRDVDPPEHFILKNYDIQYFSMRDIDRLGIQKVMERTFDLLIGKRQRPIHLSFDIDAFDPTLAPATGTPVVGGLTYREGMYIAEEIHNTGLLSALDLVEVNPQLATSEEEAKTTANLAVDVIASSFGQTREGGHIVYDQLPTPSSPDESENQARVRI

[7] = target: T3, Proteasome subunit beta (Trypanosoma cruzi) (UniProt O96673); test: Trypanosoma cruzi proteasome chymotrypsin-like activity (TcProtChymo) assay.; further: in the data most compounds retested in dose-response had high values; type: functional; settings: 9.37 µM
T3 sequence (whole entry): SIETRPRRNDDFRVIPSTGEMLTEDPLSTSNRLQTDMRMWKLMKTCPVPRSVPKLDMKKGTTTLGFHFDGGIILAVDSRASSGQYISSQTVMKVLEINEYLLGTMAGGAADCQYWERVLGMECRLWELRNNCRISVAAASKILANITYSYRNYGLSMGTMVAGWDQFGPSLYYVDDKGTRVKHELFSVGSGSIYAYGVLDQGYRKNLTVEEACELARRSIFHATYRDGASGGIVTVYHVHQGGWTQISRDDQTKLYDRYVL

[8] = species: Homo sapiens; test: To identify inhibition of the IFN signalling (Jak-Stat) pathway via expression of an eGFP reporter gene under the control of an IFN-stimulated response element (ISRE) containing MxA promoter.; type: functional; settings: 30 µM
[9] = target: T4, Tyrosyl-tRNA synthetase, putative (Trypanosoma cruzi (strain CL Brener)) (UniProt Q4DSP6); test: Trypanosoma cruzi tyrosyl tRNA synthetase (TcYRS) _High Tyrosine SOP; type: functional; settings: 30 µM; further: in the data most compounds retested in dose-response had high values
T4 sequence (whole entry): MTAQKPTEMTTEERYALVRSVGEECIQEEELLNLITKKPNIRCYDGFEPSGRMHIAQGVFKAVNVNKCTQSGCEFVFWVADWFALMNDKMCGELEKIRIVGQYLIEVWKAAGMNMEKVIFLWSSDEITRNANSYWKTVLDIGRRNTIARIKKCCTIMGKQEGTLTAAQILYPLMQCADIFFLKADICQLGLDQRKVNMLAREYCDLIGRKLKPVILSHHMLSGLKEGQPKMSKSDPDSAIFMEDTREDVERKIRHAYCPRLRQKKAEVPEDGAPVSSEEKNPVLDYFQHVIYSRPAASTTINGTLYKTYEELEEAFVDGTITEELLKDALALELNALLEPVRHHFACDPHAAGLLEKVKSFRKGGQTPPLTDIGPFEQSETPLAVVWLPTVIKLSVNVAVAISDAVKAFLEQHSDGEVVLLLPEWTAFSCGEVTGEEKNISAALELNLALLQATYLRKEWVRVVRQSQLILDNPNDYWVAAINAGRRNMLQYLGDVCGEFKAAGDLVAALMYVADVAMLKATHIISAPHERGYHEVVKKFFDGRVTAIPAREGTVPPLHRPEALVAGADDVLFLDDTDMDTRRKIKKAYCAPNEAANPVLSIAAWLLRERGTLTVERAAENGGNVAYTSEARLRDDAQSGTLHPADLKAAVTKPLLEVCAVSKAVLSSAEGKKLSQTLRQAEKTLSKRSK

[10] = target: T4, Tyrosyl-tRNA synthetase, putative (Trypanosoma cruzi (strain CL Brener)); test: Trypanosoma cruzi tyrosyl tRNA synthetase (TcYRS) SOP; type: functional; settings: 30 µM
[11] = target: Chromo domain-containing protein 1 (Saccharomyces cerevisiae (strain ATCC 204508 / S288c) (Baker's yeast)) (UniProt P32657); test: ScCHD-1 Enzyme Inhibition Assay; type: functional; settings: 30 µM; further: in the data most compounds retested in dose-response had high values
Chromo domain-containing protein 1 (Saccharomyces cerevisiae (strain ATCC 204508 / S288c) (Baker's yeast)), sequence (P32657 whole entry, the tested form may be a part): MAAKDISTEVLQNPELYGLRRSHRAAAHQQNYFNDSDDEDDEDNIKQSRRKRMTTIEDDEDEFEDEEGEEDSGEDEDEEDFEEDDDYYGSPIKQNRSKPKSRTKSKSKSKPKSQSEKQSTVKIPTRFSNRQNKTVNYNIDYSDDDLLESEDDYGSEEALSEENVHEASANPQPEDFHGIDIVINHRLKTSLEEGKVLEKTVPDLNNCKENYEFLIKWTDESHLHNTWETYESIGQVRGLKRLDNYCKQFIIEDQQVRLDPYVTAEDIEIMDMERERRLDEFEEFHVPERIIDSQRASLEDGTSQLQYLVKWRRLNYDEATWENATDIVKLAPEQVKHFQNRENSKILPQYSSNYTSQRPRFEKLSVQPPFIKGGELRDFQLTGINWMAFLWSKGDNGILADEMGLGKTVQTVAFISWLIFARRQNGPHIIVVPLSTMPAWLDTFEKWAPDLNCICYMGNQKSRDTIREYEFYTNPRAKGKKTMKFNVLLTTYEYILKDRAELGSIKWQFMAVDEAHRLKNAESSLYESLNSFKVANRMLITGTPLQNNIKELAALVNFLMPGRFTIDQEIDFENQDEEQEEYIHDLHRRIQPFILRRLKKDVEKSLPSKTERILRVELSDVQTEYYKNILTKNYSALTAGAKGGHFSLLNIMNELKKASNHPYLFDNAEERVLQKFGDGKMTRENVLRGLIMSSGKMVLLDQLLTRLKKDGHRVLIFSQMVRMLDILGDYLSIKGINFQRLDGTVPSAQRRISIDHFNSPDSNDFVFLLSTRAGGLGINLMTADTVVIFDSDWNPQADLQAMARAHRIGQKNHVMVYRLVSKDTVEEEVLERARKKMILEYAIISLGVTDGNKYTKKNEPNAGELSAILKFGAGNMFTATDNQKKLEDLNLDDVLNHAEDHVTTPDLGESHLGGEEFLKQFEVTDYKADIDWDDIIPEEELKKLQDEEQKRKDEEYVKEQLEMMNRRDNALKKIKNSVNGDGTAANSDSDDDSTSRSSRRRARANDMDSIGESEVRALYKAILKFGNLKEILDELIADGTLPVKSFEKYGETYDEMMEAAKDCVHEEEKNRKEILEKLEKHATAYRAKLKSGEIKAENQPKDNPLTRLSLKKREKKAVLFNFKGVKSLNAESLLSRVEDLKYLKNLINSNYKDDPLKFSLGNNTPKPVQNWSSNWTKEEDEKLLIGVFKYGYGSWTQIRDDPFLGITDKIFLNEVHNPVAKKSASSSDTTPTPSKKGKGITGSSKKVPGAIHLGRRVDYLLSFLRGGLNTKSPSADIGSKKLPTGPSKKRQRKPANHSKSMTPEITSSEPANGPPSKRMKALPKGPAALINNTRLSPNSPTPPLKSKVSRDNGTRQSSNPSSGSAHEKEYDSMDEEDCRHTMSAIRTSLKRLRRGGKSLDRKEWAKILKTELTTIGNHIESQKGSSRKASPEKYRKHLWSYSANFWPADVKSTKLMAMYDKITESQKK

Sialic acid-binding Ig-like lectin 9 (Homo sapiens), sequence (Q9Y336 whole entry): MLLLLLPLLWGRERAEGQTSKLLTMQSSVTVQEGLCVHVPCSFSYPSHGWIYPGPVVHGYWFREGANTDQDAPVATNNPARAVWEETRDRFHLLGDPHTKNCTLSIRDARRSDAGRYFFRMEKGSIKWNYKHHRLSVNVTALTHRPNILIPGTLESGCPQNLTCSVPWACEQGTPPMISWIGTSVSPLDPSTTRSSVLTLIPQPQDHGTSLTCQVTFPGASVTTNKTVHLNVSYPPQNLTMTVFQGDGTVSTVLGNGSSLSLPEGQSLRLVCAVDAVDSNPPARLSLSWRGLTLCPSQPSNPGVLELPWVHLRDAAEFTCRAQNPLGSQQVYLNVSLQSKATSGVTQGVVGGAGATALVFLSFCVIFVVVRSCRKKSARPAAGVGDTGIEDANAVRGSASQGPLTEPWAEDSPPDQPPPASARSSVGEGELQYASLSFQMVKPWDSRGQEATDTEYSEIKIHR
Protein translocase subunit SecA (Escherichia coli (strain K12)), sequence (P10408 whole entry): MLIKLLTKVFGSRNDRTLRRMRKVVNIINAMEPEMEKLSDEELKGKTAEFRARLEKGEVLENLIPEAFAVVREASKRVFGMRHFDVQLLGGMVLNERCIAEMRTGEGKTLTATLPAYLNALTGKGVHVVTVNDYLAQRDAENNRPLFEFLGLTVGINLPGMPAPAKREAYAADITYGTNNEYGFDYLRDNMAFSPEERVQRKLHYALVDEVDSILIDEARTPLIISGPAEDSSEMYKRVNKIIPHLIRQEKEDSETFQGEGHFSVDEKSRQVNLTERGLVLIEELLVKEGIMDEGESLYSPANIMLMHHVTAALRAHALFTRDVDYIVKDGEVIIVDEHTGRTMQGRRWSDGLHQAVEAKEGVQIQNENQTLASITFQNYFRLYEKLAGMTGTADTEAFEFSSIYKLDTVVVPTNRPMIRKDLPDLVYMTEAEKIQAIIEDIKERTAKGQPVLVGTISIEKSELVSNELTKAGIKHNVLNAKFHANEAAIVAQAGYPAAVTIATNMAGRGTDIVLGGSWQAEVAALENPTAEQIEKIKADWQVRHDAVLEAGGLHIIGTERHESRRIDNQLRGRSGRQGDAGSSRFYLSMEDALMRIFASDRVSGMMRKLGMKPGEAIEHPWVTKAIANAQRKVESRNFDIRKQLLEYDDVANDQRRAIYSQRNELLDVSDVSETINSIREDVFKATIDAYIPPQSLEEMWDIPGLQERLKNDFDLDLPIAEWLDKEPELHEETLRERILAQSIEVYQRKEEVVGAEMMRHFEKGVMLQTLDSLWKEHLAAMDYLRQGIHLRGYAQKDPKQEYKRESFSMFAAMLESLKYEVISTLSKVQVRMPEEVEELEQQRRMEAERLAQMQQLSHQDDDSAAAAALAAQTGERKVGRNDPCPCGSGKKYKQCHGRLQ

Compound	Percent Effect [1]	Percent Effect [2]	Percent Effect [3]	Percent Effect [4]	Percent Effect [5]	Percent Effect [6]	Percent Effect [7]	Percent Effect [8]	Percent Effect [9]	Percent Effect [10]	Percent Effect [11]
COCCNC(=O)[C@@H]1CC[C@@H]2[C@@H](CCN2Cc2cnn(C)c2)O1	-1.36%	13.3%	-7.81%	2.22%	-0.386%	-43.5%	9.74%	2.61%	3.12%	10%	-7.85%
CCn1ccnc1CN1C[C@@H](CN2CCCC2)[C@@H](CO)C1	-6.84%	-2.7%	-3.35%	7.12%	-4.44%	-1.91%	8.28%	-5.58%	1.59%	7.32%	-1.85%
CC(=O)N1CCN(c2cc(-c3ccccc3)nc3c(C)c(C)nn23)CC1	-6.15%	-11%	-6.13%	6.66%	4.96%	2.4%	16.2%	4.69%	7.29%	8.64%	-7.72%
CN(C)CC1CSCCCN1C(=O)Nc1ccc(C(C)(C)C)cc1 (configuration not stated)	-1.39%	5.2%	3.67%	12.9%	-9.96%	-5.81%	1.57%	13.1%	4.23%	8.97%	-4.09%
CC(c1ccc(Cl)cc1)N1CCN(CCNS(C)(=O)=O)CC1 (configuration not stated)	-4%	-2.7%	-2.79%	66.6%	3.28%	0.952%	10.7%	4.77%	4.76%	19.5%	-8.23%
CN1CC(=O)N(c2cnn(C)c2)CC12CCN(Cc1nccn1C)C2 (configuration not stated)	-0.706%	8.22%	4.05%	7.48%	-4.17%	-0.399%	10.2%	6.84%	4.17%	6.17%	-4.89%
Cc1nn(C)c(C)c1C1CCCN1C(=O)CCNc1ncccn1 (configuration not stated)	-5.59%	18.4%	-8.92%	11.3%	5.32%	-8.63%	-1.1%	-2.96%	3.45%	18.5%	-4.96%
CC1(C(=O)N2CCOCC2)CN(Cc2ccccc2F)CCO1 (configuration not stated)	-2.69%	8%	12%	4.39%	-4.13%	0.699%	-1.15%	17%	3.19%	8.97%	-1.88%
CCOc1ccc(Cl)cc1CNCCCn1ccnc1	-0.524%	6.67%	7.15%	-7.03%	-5.5%	-9.68%	19%	11%	-2.12%	5.13%	-11.2%
CCOc1ccc(N2CCCN=C2NC(=O)c2cccc(Cl)c2)cc1	-0.891%	5.2%	1.42%	2.2%	-4.62%	-13.8%	14.6%	1.55%	3.23%	13.6%	0.903%
CCc1c(C(=O)NCC(=O)OCC2CC2)cnn1-c1ccc(C)cc1	-5.86%	22.8%	2.14%	-2.84%	9.54%	0.38%	10.7%	29%	6.4%	24.1%	-9.54%
CC(C)c1cnc(CNc2c(F)cccc2-n2cccn2)o1	1.05%	-1.39%	-3.66%	6.14%	1.26%	12.4%	11.2%	-14.6%	-1.05%	0%	0.741%
CCc1nc(CN(C)C2CCN(CCn3cc(C#N)cn3)C2)no1 (configuration not stated)	1.6%	13.5%	-2.36%	-1.05%	-7.64%	-13.6%	17.5%	23.4%	4.43%	6.17%	-5.98%
Cc1cccc(-c2nc(CN3CCc4c(ncn4C)C3)no2)c1	-6.97%	2.6%	-1.39%	-3.74%	-7.12%	0.356%	2.7%	21.7%	-0.971%	-2.44%	-2.23%
Cc1cc(-c2cnn(CCNC(=O)c3cccnc3)c2C2CC2)on1	-4.86%	4.05%	7.97%	2.6%	-0.395%	-3.48%	-1.09%	7.9%	5.38%	9.09%	1.21%
CCn1c(C)nnc1CN(C)C1CCN(Cc2nccn2C)C1 (configuration not stated)	2.98%	10.8%	-6.53%	-4.6%	-8.7%	2.23%	11.8%	16.4%	9.68%	16.1%	-3.99%
CC(C)NC(=O)N1CC[C@@H]2CN(Cc3cccc(Cl)c3)S(=O)(=O)[C@@H]2CC1	-0.309%	8%	9.12%	-2.2%	-7.34%	-59.3%	13.5%	35.6%	0%	10%	-7.22%
